Our source for the Potency values is PubChem BioAssay (NCATS).

Test [1] in a line: qHTS of pediatric cancer cell lines to identify multiple opportunities for drug repurposing: Primary screen for SK-N-MC cells (AID 1347093). Note: potency is the fitted concentration of half-maximal effect. The gist of the method: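 Metabolically active cells were quantified by ATP-dependent luminescence (CellTiter-Glo, 15 min at room temperature) following 48 h treatment. Cells had been plated at 500-1,000 per well and settled for 5 h beforehand.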

Test [2] can be described thus: qHTS of pediatric cancer cell lines to identify multiple opportunities for drug repurposing: Primary screen for BT-37 cells (AID 1347094). Note: potency is the fitted concentration of half-maximal effect. A digest of the protocol:
(§1)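 Primary screen of approved and investigational compounds on cells in growth media at 37 degrees C, 5% CO2. MIPE set at 11-point and NPC set at 8-point dilutions; viability scored by ATP-based luminescence at 48 hours.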

Test [3] is described as follows: qHTS of pediatric cancer cell lines to identify multiple opportunities for drug repurposing: Primary screen for NB-EBc1 cells (AID 1347095). Note: potency is the fitted concentration of half-maximal effect. A digest of the protocol:
as §1

A short description of test [4]: qHTS of pediatric cancer cell lines to identify multiple opportunities for drug repurposing: Primary screen for U-2 OS cells (AID 1347096). Note: nearly all actives have a fitted effect of over 50% in size. Note: potency is the fitted concentration of half-maximal effect. A digest of the protocol:
(§2)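 Viability after 48 h compound treatment at 37C, 500-1,000 cells/well, read as ATP luminescence with CellTiter-Glo. Primary screens used 11-point (MIPE, 0.78 nM-46 µM) or 8-point (NPC, 0.59 nM-46 µM) final concentrations; follow-up screens used 11-point dilutions.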

Test [5] in a line: qHTS of pediatric cancer cell lines to identify multiple opportunities for drug repurposing: Primary screen for Saos-2 cells (AID 1347097). Note: nearly all actives have a fitted effect of over 40% in size. Note: potency is the fitted concentration of half-maximal effect. The gist of the method:
as §1

A short description of test [6]: qHTS of pediatric cancer cell lines to identify multiple opportunities for drug repurposing: Primary screen for SK-N-SH cells (AID 1347098). Note: nearly all actives have a fitted effect of over 65% in size. Note: potency is the fitted concentration of half-maximal effect. A digest of the protocol: (§3)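 Cells (500-1,000/well) rested 5 h, then received compounds for 48 h; metabolically active cells were measured by CellTiter-Glo luminescence. Final concentrations spanned up to 46 µM (MIPE, 11-point) or 0.59 nM-46 µM (NPC, 8-point) in primary screens, 11-point in follow-ups.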

Test [7] is described as follows: qHTS of pediatric cancer cell lines to identify multiple opportunities for drug repurposing: Primary screen for NB1643 cells (AID 1347099). Note: nearly all actives have a fitted effect of over 50% in size. The gist of the method: as §1
A short description of test [8]: qHTS of pediatric cancer cell lines to identify multiple opportunities for drug repurposing: Primary screen for LAN-5 cells (AID 1347100). Note: potency is the fitted concentration of half-maximal effect. A digest of the protocol:
as §2

Test [9] in a line: qHTS of pediatric cancer cell lines to identify multiple opportunities for drug repurposing: Primary screen for BT-12 cells (AID 1347101). Note: nearly all actives have a fitted effect of over 25% in size. Note: potency is the fitted concentration of half-maximal effect. A digest of the protocol: as §3
A short description of test [10]: qHTS of pediatric cancer cell lines to identify multiple opportunities for drug repurposing: Primary screen for Rh18 cells (AID 1347102). Note: nearly all actives have a fitted effect of over 65% in size. Note: potency is the fitted concentration of half-maximal effect. A digest of the protocol:
as §2

Records with an inconclusive call do not appear. Values without a mark were called inactive. Active and inactive are the calls of the source. Calls come from the whole dose curve; as a rule, active = well fitted curve in the direction sought with a large enough effect; inconclusive = small, poorly fitted or top-dose-only effect, or another doubt; inactive = no such curve, though single readings can be large; an effect the other way counts as inactive or inconclusive. Where a SMILES comes first, the peptide text is derived from it. [ ]: non-standard residue; d: D form. pGlu = O=C1CC[C@@H](C(=O)O)N1

For the compound `O=C(NN1CCCC1)NS(=O)(=O)c1ccc(Cl)cc1`, the Potency result in [1], in [2], in [3], in [4], in [5] and in [6] was “inactive” throughout. For the same compound, the Potency entry in test [7], in test [8], in [9] and in test [10] was “inactive” in each case.
Take `N#CSCC(=O)O`: the Potency entry in test [1], in test [2], in test [3], in [4], in test [5] and in test [6] was “inactive” in each case. Besides, the Potency result in [7], in test [8], in test [9] and in test [10] was “inactive” in each case.
For `O=C(O)CCC(=O)OC[C@@H](NC(=O)C(Cl)Cl)[C@H](O)c1ccc([N+](=O)[O-])cc1`, the Potency entry in [1], in test [2], in test [3], in [4], in test [5] and in test [6] was “inactive” in each case. Also, the Potency result in test [7], in [8], in [9] and in [10] was “inactive” each time.
Consider `O=C(O)c1ccc(OCCN2CCCCC2)cc1`, for which the Potency result in test [1], in test [2], in test [3], in [4], in [5] and in [6] was “inactive” throughout. Further, the Potency entry in test [7], in test [8], in test [9] and in test [10] was “inactive” throughout.
As for `CCC(=O)O[C@H]1[C@H](O[C@@H]2[C@@H](C)[C@H](O[C@H]3C[C@@](C)(OC)[C@@H](O)[C@H](C)O3)[C@@H](C)C(=O)O[C@H](CC)[C@@](C)(O)[C@H](O)[C@@H](C)C(=O)[C@H](C)C[C@@]2(C)O)O[C@H](C)C[C@@H]1N(C)C`, the Potency result in test [1], in test [2], in [3], in test [4], in [5] and in test [6] was “inactive” throughout. In addition, the Potency entry in [7], in [8], in [9] and in test [10] was “inactive” throughout.
As for `CCOC(=O)c1ccc(NC(=O)CN2CCCCC2)cc1`, the Potency entry in [1], in test [2], in test [3], in test [4], in [5] and in [6] was “inactive” each time. Moreover, the Potency entry in test [7], in [8], in test [9] and in test [10] was “inactive” each time.
With `CCOC(=O)C(=O)CCc1ccccc1`, the Potency entry in [1], in test [2], in test [3], in [4], in [5] and in [6] was “inactive” in each case. Further, the Potency entry in [7], in test [8], in [9] and in [10] was “inactive” throughout.
As to `CCCCC(CC)CNC(=O)CC(C)OC(=O)CCC(=O)O` (stereo unspecified), the Potency entry in test [1], in test [2], in test [3], in [4], in test [5] and in test [6] was “inactive” throughout. In addition, the Potency entry in test [7], in test [8], in test [9] and in test [10] was “inactive” each time.
On to `CNC[C@H](O)[C@@H](O)[C@H](O)[C@H](O)CO`, for which the Potency entry in [1], in test [2], in [3], in [4], in [5] and in test [6] was “inactive” each time. The Potency entry in test [7], in [8], in [9] and in test [10] was “inactive” each time.
With `CCCCCCCCCCCCCCCC[n+]1ccccc1`, the Potency in test [1] is 5.31 µM (active); in test [2], 15.5 µM (active); in test [3], 18.8 µM (active); in test [4], 21.1 µM (active); in [5] it was 15 µM (active); in [6], 7.7 µM (active). In addition, the Potency is 13.3 µM (active) in test [8], 6.92 µM (active) in test [9] and 7.5 µM (active) in [10]. Further, the Potency entry in test [7] was “inactive”.
For the compound `CCNC(=O)[C@@H]1CCCN1C(=O)[C@H](CCCN=C(N)N)NC(=O)[C@H](CC(C)C)NC(=O)CNC(=O)[C@H](Cc1ccc(O)cc1)NC(=O)[C@H](CO)NC(=O)[C@H](Cc1c[nH]c2ccccc12)NC(=O)[C@H](Cc1cnc[nH]1)NC(=O)[C@@H]1CCC(=O)N1` ([pGlu]HWSYGLRP-NHEt), the Potency entry in test [1], in test [2], in test [3], in test [4], in test [5] and in test [6] was “inactive” throughout. For the same compound, the Potency result in test [7], in test [8], in test [9] and in test [10] was “inactive” each time.
As for `Cc1coc2ccccc2c1=O`, the Potency result in test [1], in [2], in test [3], in test [4], in test [5] and in test [6] was “inactive” in each case. The Potency result in test [7], in test [8], in test [9] and in test [10] was “inactive” throughout.
For the compound `CCN1C(=O)c2ccccc2C1Nc1ccc(OCCN2CCCCC2)cc1` (stereo unspecified), the Potency result in test [1], in test [2], in [3], in test [4], in test [5] and in test [6] was “inactive” throughout. Besides, the Potency result in [7], in test [8], in test [9] and in test [10] was “inactive” in each case.
Turning to `Nc1c(I)cc(I)c(C(=O)N(CCC(=O)O)c2ccccc2)c1I`, the Potency result in test [1], in test [2], in test [3], in [4], in [5] and in test [6] was “inactive” in each case. The Potency entry in test [7], in test [8], in test [9] and in [10] was “inactive” each time.
`CC1(C)OC(=O)Nc2ccc(Br)cc21`: the Potency result in test [1], in [2], in [3], in test [4], in test [5] and in [6] was “inactive” each time. Moreover, the Potency entry in test [7], in test [8], in test [9] and in test [10] was “inactive” each time.
Consider `CCN1CCCC1CN` (stereo unspecified), for which the Potency result in test [1], in test [2], in test [3], in test [4], in test [5] and in test [6] was “inactive” throughout. The Potency entry in [7], in test [8] and in test [10] was “inactive” in each case.
For the compound `COC(=O)c1cc(Cl)ccc1OC`, the Potency entry in [1], in test [2], in test [3], in test [4], in test [5] and in test [6] was “inactive” throughout. Besides, the Potency result in [7], in [8], in [9] and in test [10] was “inactive” each time.
Consider `NS(=O)(=O)c1ccc(N2CCCCS2(=O)=O)cc1`, for which the Potency entry in [1], in [2], in test [3], in test [4], in test [5] and in test [6] was “inactive” each time. The Potency entry in [7], in test [8] and in test [10] was “inactive” in each case.
As for `Cc1onc(-c2ccccc2)c1C(=O)Cl`, the Potency entry in test [1], in [2], in [3], in test [4], in test [5] and in test [6] was “inactive” each time. The Potency entry in [7], in test [8] and in test [10] was “inactive” in each case.
Consider `CCCCCOc1ccc(C2SC(=O)NC2=O)cc1OCC` (stereo unspecified), for which the Potency result in test [1], in test [2], in test [3], in test [4], in test [5] and in test [6] was “inactive” each time. Further, the Potency entry in test [7], in test [8] and in test [10] was “inactive” throughout.
